Screening data (PubChem BioAssay)
Dicer inh = inhibitors of Dicer pre-microRNA processing, primary screen, biochemical, cat-ELCCA, chemiluminescence. Endoribonuclease Dicer (Homo sapiens), Q9UPY3. cat-ELCCA pre-miR-21 Dicer processing; active compounds read high. z-score at 25 µM. 47,000 tested, 6% active. AID 1347074, 2019; in the data active = z-score above about 3, passing the limit was not always enough;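 note: plate controls were vehicle for no effect and no enzyme for full effect; higher signal means more uncleaved substrate so more Dicer inhibition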
Target sequence (Q9UPY3 whole entry, looked up): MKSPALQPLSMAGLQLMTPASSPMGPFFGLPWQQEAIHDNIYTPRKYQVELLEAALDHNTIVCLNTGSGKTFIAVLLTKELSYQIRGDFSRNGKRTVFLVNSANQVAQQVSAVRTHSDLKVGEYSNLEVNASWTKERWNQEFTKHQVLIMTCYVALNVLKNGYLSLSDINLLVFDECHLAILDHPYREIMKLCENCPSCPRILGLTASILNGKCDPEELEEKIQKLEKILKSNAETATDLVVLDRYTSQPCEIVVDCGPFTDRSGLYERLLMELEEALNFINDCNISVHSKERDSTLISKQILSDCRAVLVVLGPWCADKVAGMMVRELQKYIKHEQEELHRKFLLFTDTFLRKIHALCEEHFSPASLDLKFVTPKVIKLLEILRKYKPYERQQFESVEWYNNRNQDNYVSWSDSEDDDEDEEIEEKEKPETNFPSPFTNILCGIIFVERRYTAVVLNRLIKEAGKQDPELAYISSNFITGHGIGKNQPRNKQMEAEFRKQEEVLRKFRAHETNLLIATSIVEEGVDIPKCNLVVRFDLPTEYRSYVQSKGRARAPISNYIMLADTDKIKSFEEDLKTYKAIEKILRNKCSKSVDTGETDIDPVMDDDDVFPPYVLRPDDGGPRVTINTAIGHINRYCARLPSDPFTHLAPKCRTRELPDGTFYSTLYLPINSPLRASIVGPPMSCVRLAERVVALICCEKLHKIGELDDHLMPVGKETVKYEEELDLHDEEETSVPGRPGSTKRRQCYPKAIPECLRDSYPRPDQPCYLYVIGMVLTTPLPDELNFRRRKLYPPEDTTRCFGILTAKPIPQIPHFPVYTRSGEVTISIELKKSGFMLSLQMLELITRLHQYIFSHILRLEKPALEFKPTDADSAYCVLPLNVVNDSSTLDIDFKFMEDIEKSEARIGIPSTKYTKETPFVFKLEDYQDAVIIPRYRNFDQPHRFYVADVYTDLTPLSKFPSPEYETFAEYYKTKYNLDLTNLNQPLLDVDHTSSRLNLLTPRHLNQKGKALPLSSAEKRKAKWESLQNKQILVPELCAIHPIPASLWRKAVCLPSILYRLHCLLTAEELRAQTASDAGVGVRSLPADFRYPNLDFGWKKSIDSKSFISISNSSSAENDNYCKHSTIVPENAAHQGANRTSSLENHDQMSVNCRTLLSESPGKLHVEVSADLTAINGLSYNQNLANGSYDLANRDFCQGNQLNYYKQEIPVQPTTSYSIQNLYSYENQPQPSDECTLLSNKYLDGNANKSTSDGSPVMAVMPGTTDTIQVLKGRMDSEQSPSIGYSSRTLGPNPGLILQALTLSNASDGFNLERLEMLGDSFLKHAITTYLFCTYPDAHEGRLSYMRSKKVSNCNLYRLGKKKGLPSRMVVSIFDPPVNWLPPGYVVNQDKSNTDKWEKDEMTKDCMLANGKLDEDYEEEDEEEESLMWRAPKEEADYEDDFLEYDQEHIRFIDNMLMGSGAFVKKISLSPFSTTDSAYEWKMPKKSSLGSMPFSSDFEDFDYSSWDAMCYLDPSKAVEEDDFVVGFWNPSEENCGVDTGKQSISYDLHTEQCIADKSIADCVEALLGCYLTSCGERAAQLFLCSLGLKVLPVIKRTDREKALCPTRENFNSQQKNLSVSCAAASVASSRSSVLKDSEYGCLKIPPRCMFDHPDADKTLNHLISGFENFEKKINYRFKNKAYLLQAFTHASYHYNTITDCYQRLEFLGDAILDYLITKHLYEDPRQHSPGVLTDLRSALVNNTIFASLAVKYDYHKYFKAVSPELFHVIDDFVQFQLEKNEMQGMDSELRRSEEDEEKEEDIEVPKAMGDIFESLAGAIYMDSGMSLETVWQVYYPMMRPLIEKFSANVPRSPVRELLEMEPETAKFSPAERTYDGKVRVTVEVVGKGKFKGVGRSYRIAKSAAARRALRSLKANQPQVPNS
* = called active by the depositor. This is one part of a sample in which hits are shown more often than they occur.

Screening Cc1cc(C)c(S(=O)(=O)Nc2ccc(-c3cn4ccccc4n3)cc2)cc1C returned Dicer inh 2.6.
COc1ccc2c(c1)C(C)CC(C)(C)N2C(=O)CSc1ncccn1 (stereo unspecified) was read as Dicer inh 4.2*.
`Cc1cccc(N2C(=O)C3CN=NC3(C)C2=O)c1` (stereo unspecified) gave Dicer inh 1.8.
Screening Cc1ccc(NC(=S)N2CCc3ccccc3C2)c(C)c1 returned Dicer inh -0.1.
For COc1cc(/C=N/Nc2nc3c(c(=O)n(Cc4ccccc4)c(=O)n3C)n2C)ccc1O the results were Dicer inh -0.04.
`Oc1ccccc1C1=NN2C(C1)c1cc(Br)ccc1OC2c1ccsc1` (stereo unspecified) gave Dicer inh 4.2*.
C#Cc1cccc(N2C(=O)c3cc(Cl)c(Cl)cc3C2=O)c1 was read as Dicer inh 0.21.
For CCC(Sc1nnc2c3ccccc3n(C)c2n1)C(=O)NC(C)c1ccccc1 (stereo unspecified) the results were Dicer inh 1.1.
Screening CCCCSC1=C(C#N)C(=O)NC(c2ccc(O)cc2)S1 (stereo unspecified) returned Dicer inh -0.9.
Clc1ccc(-n2ncnc2-c2ccccc2)cc1 was read as Dicer inh -0.28.
`Cc1oc2cc(OC(C)C(=O)O)ccc2c(=O)c1-c1ccc(Br)cc1` (stereo unspecified) gave Dicer inh 0.31.
`Cn1c(=O)c2c(nc(Sc3ccc(Cl)cc3)n2C)n(C)c1=O` gave Dicer inh 3.1*.
Screening CC(CN(C)C)CN1c2ccccc2Sc2ccccc21 (stereo unspecified) returned Dicer inh 0.42.
CCOC(=O)c1cc(-c2ccccc2)sc1NC(=O)Nc1ccc(C)cc1 was read as Dicer inh -2.7.
`CS(=O)(=O)c1sc(C#N)c2c1C(=O)CCC2` gave Dicer inh 0.08.
CCc1cc2c(=O)c(-c3nc4ccccc4[nH]3)coc2c(CN2CCC(C)CC2)c1O was read as Dicer inh 4.9*.
`Cn1cnc([N+](=O)[O-])c1N1CCC(C(N)=O)CC1` gave Dicer inh -1.6.
Screening O=S(=O)(CS(=O)(=O)Oc1cc(Cl)cc(Cl)c1)Oc1cc(Cl)cc(Cl)c1 returned Dicer inh -0.78.
CCOC(=O)C1=C(C(=O)OCC)SC(=C2C(=S)C(C)(C)N(C(C)=O)c3cc(C)ccc32)S1 was read as Dicer inh 3.4*.
Screening COc1nc(C)nc(N/C=C(\C#N)C(=O)C2CC2)n1 returned Dicer inh 1.4.
`CC(=O)C(Sc1nnnn1-c1ccccc1)C(C)=O` gave Dicer inh -0.44.
Screening COc1ccc(/C(O)=C2/C(=O)C(=O)N(CCCN3CCOCC3)C23C(=O)N(C)c2ccccc23)cc1 (stereo unspecified) returned Dicer inh 1.9.
For Cc1ccc(-n2nnnc2-c2cnc3cc(Cl)ccc3c2N)cc1 the results were Dicer inh -0.44.
Cc1nc2ccc(NC(=O)C(Cl)Cl)cc2o1 was read as Dicer inh -2.
For CC(C)Oc1ccccc1-c1nc(SCC(=O)c2ccccc2)n[nH]1 the results were Dicer inh -1.1.
For CCOC(=O)C1=C(C)NC2=C(C(=O)CCC2)C1c1ccc(OC)c(Br)c1 (stereo unspecified) the results were Dicer inh -0.37.
`O=S(=O)(c1ccc(Br)cc1)N1CCN(C/C=C/c2ccccc2)CC1` gave Dicer inh -0.37.
Cn1cnc([N+](=O)[O-])c1Sc1n[nH]c(=O)n1-c1ccccc1C(F)(F)F was read as Dicer inh -2.
Screening Cc1ccc2c(c1)-c1cc(C)nn1C(c1ccccc1O)N2 (stereo unspecified) returned Dicer inh -0.25.
Cc1c(CN2CCC(C(=O)c3ccc(F)cc3)CC2)sc2ccccc12 was read as Dicer inh 9.1.
Screening CC1C/C(=N\Nc2ccc(Br)cc2)c2cc(Cl)ccc2S1 (stereo unspecified) returned Dicer inh 3.2*.
Cc1ccc(S(=O)(=O)c2nc(-c3ccco3)oc2N2CCCCC2)cc1 was read as Dicer inh -0.48.
`O=C(O)c1csc(-c2ccccc2)c1Cc1ccccc1` gave Dicer inh 0.38.
`CCCn1c(=O)c2[nH]cnc2n(-c2ccc(Cl)cc2)c1=O` gave Dicer inh 1.7.
Screening O=C(NC(=O)c1cnn2c(C(F)(F)F)cc(C(F)(F)F)nc12)Nc1ccc(Cl)cc1 returned Dicer inh 0.4.
For Cc1cc(C)nc(N/C=C2\C(=O)c3sccc3N(C)S2(=O)=O)n1 the results were Dicer inh -0.52.
Screening Cc1cccn2cc(-c3ccc(NS(=O)(=O)c4ccc(Br)cc4)cc3)nc12 returned Dicer inh 7.9*.
For CCNC(=O)C(COCc1ccccc1)NC(=O)OC(C)(C)C (stereo unspecified) the results were Dicer inh -0.01.
`C=C(C)c1cccc(C(C)(C)NC(=O)N2CCN(c3ccccn3)CC2)c1` gave Dicer inh 1.4.
`O=C(N/N=C/c1ccccc1Cl)N/N=C/c1ccccc1Cl` gave Dicer inh 3.8*.
